T cruzi growth-1 – T. cruzi intracellular proliferation inhibitors, primary screen, cell-based, beta-gal Tulahuen parasites, NIH3T3 host, luminescence; T. cruzi beta-gal in NIH3T3, GalScreen luminescence, 90 h; inhibition, % at 8.34 µM; 77,000 compounds, 5.9% hits;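 active means mean inhibition above about 93%, with at least 55% of replicates each passing it, limit read from the data, passing the limit was not always enough; inconclusive means only one of those two conditions holds; inactive means neither condition holds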
Pf Dd2 growth – P. falciparum Dd2 growth inhibitors, primary screen, SYBR Green fluorescence, single dose replicates; 72 h; stronger effect = lower value; activity change, % at 10 µM; 94,000 compounds, 2.3% hits; in the data active means activity change below about -80%; inconclusive means no clear call, values can overlap the other calls
C diff HTS – C. difficile growth inhibitors, primary screen, HTS. Clostridium difficile clinical isolate growth, OD600, 24 h; stronger effect = lower value. 86,000 compounds, 0.25% hits. growth activity, negative = inhibition, % at 16 µg/mL (by protocol);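 active means mean growth activity at or below -80% and every replicate also at or below -80%; inconclusive means mean at or below -80% but some replicate above -80%; inactive means mean growth activity above -80%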;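 further: 0% = DMSO wells and -100% = levofloxacin 16 µg/mL wells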
T cruzi growth-2 – T. cruzi intracellular proliferation inhibitors, confirmation, cell-based, NIH3T3 host, beta-gal parasite, luminescence, cherry-pick; shares compounds with T cruzi growth-1; T. cruzi beta-gal in NIH3T3, GalScreen luminescence, 90 h; inhibition, % at 8.35 µM; 5,600 compounds, 72% hits;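 active means mean replicate inhibition above about 95% and at least 55% of replicates individually reaching it, limit read from the data; inconclusive means only one of the two criteria is met; inactive means neither criterion is met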
T cruzi growth-3 – inhibitors of intracellular T. cruzi replication, confirmation, NIH3T3 host cells, beta-gal parasites, cherry-pick, set 2. shares compounds with T cruzi growth-1. AID 651740, 2012. 5,600 compounds, 21% hits. T. cruzi beta-gal in NIH3T3, GalScreen luminescence, 90 h. inhibition, % at 2.09 µM;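 active means mean inhibition above about 95%, with at least 55% of replicates also reaching it, limit read from the data; inconclusive means meets just one of the two conditions; inactive means meets neither condition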;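 further: plate controls were neutral control median for no effect and positive control median for full effect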
3T3 cytotox – cytotoxicity in mouse NIH/3T3 fibroblasts, confirmation, cytotoxicity control for T. cruzi proliferation inhibitor project, cell-based, cherry-pick, single point; shares compounds with T cruzi growth-1; NIH/3T3 viability, CellTiter-Glo ATP luminescence, 90 h; cytotoxicity (signal decrease), % at 8.35 µM; 5,600 compounds, 14% hits; AID 651742, 2012;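 active means mean signal decrease across replicates above about 35% based on untreated-well scatter, with enough replicates individually passing, limit read from the data; inconclusive means no rule stated though some were filed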;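 further: 0% = median of neutral control wells and 100% = median of positive control wells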
NIH3T3 tox 2 – NIH/3T3 fibroblast cytotoxicity, confirmation, cytotoxicity control, cell-based, cherry-pick, single point, set 2; shares compounds with T cruzi growth-1; NIH/3T3 viability, CellTiter-Glo ATP luminescence, 90 h; inhibition, % at 24.9 µM; 5,600 compounds, 56% hits; AID 651744, 2012;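 active means mean loss of cell viability signal at or above a set limit, and enough replicates individually reaching it; inconclusive means meets only the mean limit or only the replicate share; inactive means meets neither condition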;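 further: 0% = median of neutral control wells and 100% = median of positive control wells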
Numbers without * were called inactive; ? = inconclusive; / = no result given; ! = a repeat was not active. The list is not random: actives were taken first. Their share in the collection is about 6.7%.

SMILES | T cruzi growth-1 | Pf Dd2 growth | C diff HTS | T cruzi growth-2 | T cruzi growth-3 | 3T3 cytotox | NIH3T3 tox 2
Cc1cccc(S(=O)(=O)N2CCCCN3[C@H](CO)[C@H](c4ccc(-c5ccccc5)cc4)[C@H]3C2)c1 | 62 | -72 | 52 | / | / | / | /
Cn1cnc(CCNC(=O)C[C@H]2CC[C@@H]3[C@H](COC[C@H](O)CN3C(=O)Nc3ccc(C(F)(F)F)cc3)O2)c1 | ? | -22 | 24 | 84 | -7 | 6 | 2
COCCNC(=O)C[C@H]1C[C@@H]2c3cc(NS(C)(=O)=O)ccc3O[C@@H]2[C@@H](CO)O1 | 1 | 31 | 3 | / | / | / | /
C[C@@H]1CN([C@@H](C)CO)C(=O)c2ccccc2-c2ccccc2CO[C@H]1CN(C)S(=O)(=O)c1ccc(C(F)(F)F)cc1 | 114* | -72 | 9 | 103* | 59 | 5 | 30*
O=C(C[C@H]1CC[C@@H]2[C@H](COC[C@@H](O)CN2Cc2cc(F)cc(F)c2)O1)NC1CCCC1 | 64 | -32 | -4 | / | / | / | /
C[C@@H]1CCCCO[C@@H](CN(C)S(=O)(=O)c2ccc(F)cc2)[C@H](C)CN([C@H](C)CO)C(=O)c2cc(NC(=O)NC3CCCCC3)ccc2O1 | 81 | -72 | 16 | / | / | / | /
Cc1ccc(-c2ccc([C@@H]3[C@H]4CN(C(=O)Nc5cccc(F)c5)CCCCN4[C@H]3CO)cc2)cc1 | 99* | 10 | 50 | 100* | 108* | 47* | 104*
C[C@@H]1CN([C@H](C)CO)S(=O)(=O)c2ccc(C#Cc3ccccc3F)cc2O[C@H]1CN(C)C(=O)c1ccc2c(c1)OCO2 | 125* | -81*! | -4 | 100* | 106* | 30 | 91*
C[C@@H]1CN([C@@H](C)CO)C(=O)c2cc(NS(=O)(=O)c3ccc(Cl)cc3)ccc2O[C@H]1CN(C)Cc1ccc(-c2ccccc2)cc1 | 109* | 19 | 11 | 106* | 80 | -2 | 104*
COc1cccc(C#Cc2cnc3c(c2)C(=O)N([C@@H](C)CO)C[C@@H](C)[C@H](CN(C)C(=O)C2CCOCC2)O3)c1 | / | -55 | 3 | / | / | / | /
C[C@H](CO)N1C[C@H](C)[C@@H](CN(C)C(=O)Nc2ccccc2F)Oc2ncc(/C=C/c3ccccc3)cc2C1=O | 118* | -80 | -14 | 112* | 55 | 16 | 17
COc1cccc(-c2ccc3c(c2)[C@H]2[C@H](CCN2C(=O)C2CCCC2)[C@H](CO)N3)c1 | / | -80 | 3 | / | / | / | /
C[C@@H]1CN([C@@H](C)CO)C(=O)c2cc(NS(=O)(=O)c3cccs3)ccc2O[C@H]1CN(C)Cc1ccc(Oc2ccccc2)cc1 | 62 | 14 | / | / | / | / | /
Cc1noc(C)c1NC(=O)Nc1cccc2c1O[C@@H](CN(C)Cc1ccncc1)[C@H](C)CN([C@@H](C)CO)C2=O | 110* | 8 | -3 | -2 | 0 | -6 | -8
C[C@@H]1CN([C@@H](C)CO)S(=O)(=O)c2ccc(-c3cccc(C#N)c3)cc2O[C@@H]1CN(C)C(=O)c1ccc(F)cc1 | 109*! | -15 | -2 | 97* | 91 | ? | 73*
CC(C)CC#Cc1ccc([C@@H]2[C@@H](CO)N3CCCCN(S(=O)(=O)c4ccc(F)cc4)C[C@H]23)cc1 | 55 | -67 | 18 | / | / | / | /
Cc1ccc(-c2ccc3c(c2)O[C@H](CN(C)C(=O)NC(C)C)[C@@H](C)CN([C@@H](C)CO)S3(=O)=O)cc1 | 27 | -12 | -8 | / | / | / | /
C[C@@H]1CN([C@H](C)CO)C(=O)Cc2cc(NS(=O)(=O)c3ccccc3)ccc2O[C@@H]1CN(C)Cc1ccc(-c2ccccc2)cc1 | 67 | 14 | 3 | / | / | / | /
COCC#Cc1ccc2c(c1)O[C@H](CN(C)Cc1ccncc1)[C@H](C)CN([C@@H](C)CO)S2(=O)=O | 49 | 15 | -5 | / | / | / | /
COCC(=O)N1CC[C@@H]2[C@H]1c1cc(-c3cccc(F)c3)ccc1N(C)[C@@H]2CO | 103* | 15 | -4 | 103* | 34 | 7 | 11
Cc1cc(C(=O)Nc2cccc3c2O[C@@H](CN(C)Cc2ccc(C(=O)Nc4ccccc4N)cc2)[C@@H](C)CN([C@@H](C)CO)C3=O)n(C)n1 | 101* | -78 | -5 | 102* | 74 | -4 | 28
COc1ccc(CN(C)C[C@@H]2OCCCC[C@H](C)Oc3ccc(NC(=O)C4CCCCC4)cc3C(=O)N([C@@H](C)CO)C[C@@H]2C)cc1 | 69 | -62 | / | / | / | / | /
CO[C@H]1CN(C)C(=O)c2ccc(NC(C)=O)cc2OC[C@H](C)N(C(=O)c2ccc(F)cc2)C[C@@H]1C | / | 33 | -3 | / | / | / | /
Cc1ccc(S(=O)(=O)Nc2ccc3c(c2)CC(=O)N([C@@H](C)CO)C[C@@H](C)[C@@H](CN(C)C(=O)Nc2ccc(C(F)(F)F)cc2)O3)cc1 | 19 | 2 | 4 | / | / | / | /
COc1ccccc1-c1ccc([C@@H]2[C@H]3CN(C(=O)NC4CCCC4)CCCCN3[C@H]2CO)cc1 | 68 | 1 | 8 | / | / | / | /
SMILES | T cruzi growth-1 | Pf Dd2 growth | C diff HTS | T cruzi growth-2 | T cruzi growth-3 | 3T3 cytotox | NIH3T3 tox 2
O=C(c1ccc(F)cc1)N1CC[C@@H]2[C@H](CO)Nc3ccc(C#Cc4ccc(F)cc4)cc3[C@@H]21 | 28 | -57 | 8 | / | / | / | /
C[C@H]1CN([C@@H](C)CO)C(=O)c2c(c3ccccc3n2C)-c2ccccc2CO[C@@H]1CN(C)S(=O)(=O)c1ccccc1 | 91 | -79 | / | / | / | / | /
C[C@@H]1CCCCO[C@H](CN(C)Cc2ccc3c(c2)OCO3)[C@@H](C)CN([C@@H](C)CO)C(=O)c2cc(NC(=O)C3CCCCC3)ccc2O1 | 42 | -66 | 7 | / | / | / | /
COc1cccc(-c2ccc3c(c2)O[C@H](CN(C)Cc2cccnc2)[C@H](C)CN([C@H](C)CO)S3(=O)=O)c1 | 112* | -3 | -3 | 97* | 64 | 54* | 64*
CCC(=O)N1CC2(CN(Cc3nccs3)C2)c2c(n(C)c3cc(OC)ccc23)[C@@H]1CO | / | -8 | / | / | / | / | /
C[C@@H]1CN([C@@H](C)CO)S(=O)(=O)c2ccc(/C=C/c3ccccc3)cc2O[C@H]1CN(C)C(=O)NC1CCCCC1 | / | -17 | 13 | / | / | / | /
O=C(C1CCC1)N1CCCCN2[C@H](C1)[C@H](c1ccc(C#CC3(O)CCCC3)cc1)[C@@H]2CO | 73 | 28 | -4 | / | / | / | /
COCC#Cc1ccc([C@H]2[C@@H](CO)N3CCCCN(Cc4cncnc4)C[C@@H]23)cc1 | 108* | 13 | -2 | 92 | 61 | 6 | 13

Bioassay records (PubChem)
